Screen size: about 13,000 compounds; about 3,200 (25%) showed an effect of 50% or more. The list shows a part of the results.
System: P. falciparum stage V gametocytes
Design: BacTiter-Glo ATP luminescence viability of purified stage V gametocytes in 384-well plates, per cent inhibition versus DMSO
Details: 48 h, 5 µM; inhibitor

Question: Which “% Inhibition” value does the source give for `Cc1cc(-c2ccc3c(c2)CC[C@@H](N[C@@H](C)c2ccccc2)C3)cnc1N` [TCMDC-138130] here?
Answer: 26.54%

Question: For `COC(=O)c1cccc(NC(=O)NC2CCN(c3ccnc(Nc4ccc(OC)cc4)n3)C2)c1` (stereo not drawn) [TCMDC-133618], which “% Inhibition” value is on record?
Answer: -6.04%

Question: For `CN1CCN(CCCN(Cc2cccc(-c3ccc(CNCCc4ccccc4)cc3)c2)C(=O)c2cccs2)CC1` [TCMDC-140568], which “% Inhibition” value is on record?
Answer: 106.4%

Question: Which “% Inhibition” value does the source give for `COC(=O)c1ccc(C2OC3(C(=O)c4ccccc4C3=O)C(OC)=C2Cl)cc1C(C)=O` (stereo not drawn) [TCMDC-125782] here?
Answer: -9.104%

Question: Which “% Inhibition” value does the source give for `Cc1cccc(C(=O)Nc2ccnc(N3CCC(N(C)Cc4ccc(C#N)cc4)CC3)c2)c1` [TCMDC-134977] here?
Answer: 5.364%

Question: `Cc1ccc(O)cc1Nc1ccnc2cc(-c3csc(CN4CCN(C)CC4)n3)ccc12` [TCMDC-138459] was tested. Which “% Inhibition” value did it give?
Answer: 29.46%

Question: Which “% Inhibition” value does the source give for `Cc1cccc(-c2nc(Nc3ccncc3)c3ccc([N+](=O)[O-])cc3n2)n1` [TCMDC-134702] here?
Answer: 85.91%

Question: For `c1ccc(CNCCn2c(-c3ccc4c(c3)CCO4)nc3c(N4CCCC4)cccc32)cc1` [TCMDC-134289], which “% Inhibition” value is on record?
Answer: 92.48%

Question: With `Cc1cc(NCCc2ccccc2)nc(/N=C(\N)Nc2ccccc2Cl)n1` [TCMDC-138370] as the compound, how does the “% Inhibition” value read?
Answer: 92.38%

Question: For `Oc1cccc(-c2cnc3ccc(NCc4ccc(F)cc4)nn23)c1` [TCMDC-136676], which “% Inhibition” value is on record?
Answer: 39.41%

Question: With `COc1cc(NCC(O)CNc2cc(OC)c3ccccc3n2)nc2ccccc12` [TCMDC-139360] as the compound, how does the “% Inhibition” value read?
Answer: 55.11%

Question: How did the “% Inhibition” value turn out when `CC1(C)N=C(N)N=C(N)N1OCCOc1ccc2ccccc2c1` [TCMDC-131609] was run?
Answer: -8.756%

Question: Which “% Inhibition” value does the source give for `COc1ccccc1Cn1ccnc1SCC(=O)Nc1cccc(C(F)(F)F)c1` [TCMDC-124737] here?
Answer: -18.32%

Question: `Cc1ccc2nc(C)cc(NN=Cc3cccc(Cl)c3)c2c1` [TCMDC-142063] was tested. Which “% Inhibition” value did it give?
Answer: 87.16%

Question: `Nc1cccc(C=CC(=O)Nc2ccnc3ccccc23)c1` [TCMDC-139290] was tested. Which “% Inhibition” value did it give?
Answer: 5.125%

Question: `Cc1cccc2nc(-c3cccc(-c4cccc(NC(=O)NC5CC5c5ccccc5)c4)c3)[nH]c12` (stereo not drawn) [TCMDC-133254] was tested. Which “% Inhibition” value did it give?
Answer: -21.78%

Question: For `CCCCN1CCN(c2cc(NS(=O)(=O)c3cccc(C(=O)Nc4ccc(C(F)(F)F)cc4)c3)ccc2OC)CC1` [TCMDC-141779], which “% Inhibition” value is on record?
Answer: -16.75%

Question: How did the “% Inhibition” value turn out when `CN(C)C(CNC(=O)c1cc(-c2ccncc2)c(-c2ccc(Cl)c(O)c2)o1)c1ccccc1` (stereo not drawn) [TCMDC-135438] was run?
Answer: -15.77%
